# Results taken from PubChem BioAssay AID602449 (Sanford-Burnham Center for Chemical Genomics, 2012).
# Among all 360,000 compounds or so, about 5,000 (1.4%) were called active.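 How the source made its calls: active means inhibition of 50% or more, scaled per plate between neutral and stimulator controls; inactive means the rest.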 The full list was thinned out, with actives kept by preference.
# Test: mitochondrial permeability transition pore inhibitors, primary screen, biochemical, isolated mouse mitochondria, absorbance (AID 602449);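 further: 0% = DMSO wells given calcium and 100% = 1 mM EGTA wells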
# Details: Ca2+ swelling absorbance, 30 min, at 10 µM, hits give high values
row,SMILES,inhibition
1,COc1cc2c(C(=O)N3CCN(C)CC3)c(CSc3ccccc3)n(C)c2cc1Br,-3.4% (inactive)
2,COC(=O)[C@@H](Cc1ccccc1)NC(=O)NCCc1ccccc1,0.6% (inactive)
3,O=C(CSc1nc(-c2ccccc2)cs1)Nc1cccc([N+](=O)[O-])c1,93% (active)
4,Cn1cnc(S(=O)(=O)N2C[C@@H](O)COC[C@@H]3O[C@H](CC(=O)NC4CCC4)CC[C@H]32)c1,-0.5% (inactive)
5,CCCNC(=O)c1cc(C2CCCCN2S(=O)(=O)c2cn(C)cn2)on1 (stereo not given),0.2% (inactive)
6,O=C(c1ccc2c(c1)OCCO2)C1CCN(S(=O)(=O)c2cccc(F)c2)CC1,-4.7% (inactive)
7,S=C(NCc1ccc(Cl)cc1)NC1CCCCC1,67.6% (active)
8,CC12CN3CCN(CC(C3)/C1=N\NC(=O)c1ccccc1N)C2,2.6% (inactive)
9,Cc1cc(C)c(C#N)c(SCC(=O)N(CC(C)C)C2CCS(=O)(=O)C2)n1 (stereo not given),-1.7% (inactive)
10,C=C1c2c(Cl)ccc(O)c2C(O)=C2C(=O)[C@]3(O)C(O)=C(C(N)=O)C(=O)[C@@H](N(C)C)[C@@H]3[C@@H](O)C12 (stereo not given in full),80.1% (active)
11,C=CCN(N=Nc1cccc([N+](=O)[O-])c1)c1cccc([N+](=O)[O-])c1,2.6% (inactive)
12,Cc1nc(SCC(=O)c2ccccc2)c([N+](=O)[O-])[nH]1,3.9% (inactive)
13,CCOC(=O)N1CCC(NC(=O)CN2C(=O)COc3ccc(C(C)(C)C)cc32)CC1,-0.9% (inactive)
14,Cc1cccc(C(=O)Nc2ccc(Oc3cnccn3)cc2)c1,0.7% (inactive)
15,COc1ccccc1N(C(=O)Cn1nnc2ccccc21)C(C(=O)NCc1ccco1)c1ccc(C)o1 (stereo not given),4% (inactive)
16,CCCCNC(=O)CSc1nc2ccc(NC(=O)CSc3nnc(N)s3)cc2s1,15.3% (inactive)
17,CCc1nnc(NS(=O)(=O)c2ccc(NC(=O)c3cccc(OC(F)(F)C(F)F)c3)cc2)s1,2.9% (inactive)
18,O=C1CCC(C(=O)OCC(=O)Nc2ccc(OC(F)F)cc2)=NN1,-0.6% (inactive)
19,Oc1c(Br)cccc1/C=N/Nc1c(F)c(F)c(F)c(F)c1F,102% (active)
20,CCOC(=O)N1CCC(NC(=O)C(NS(=O)(=O)c2ccc3c(c2)CCN3C(=O)CC)C(C)C)CC1 (stereo not given),-0.2% (inactive)
21,COc1ccc(C(C)(O)c2nc(-c3cc(F)cc(F)c3)cs2)cc1 (stereo not given),1.2% (inactive)
22,COc1ccc(CCNC(=O)CN2C(=O)COc3ccc(S(=O)(=O)N4CCCC4)cc32)cc1OC,0.6% (inactive)
23,CCOC(=O)C1=C(CC)Nc2ccccc2N=C1N,1.2% (inactive)
24,COC(=O)Nc1nc2ccc(Sc3ccccc3)cc2[nH]1,1.2% (inactive)

row,SMILES,inhibition
1,COc1ccccc1CNc1nc(Nc2ccccc2Cl)c2sccc2n1,74.5% (active)
2,CCOC(=O)c1cnc(Nc2nc3ccccc3o2)nc1CSC(=S)N1CCCCC1,1.4% (inactive)
3,COc1cccc(N(C(=O)c2snc(C(N)=O)c2N)C(C(=O)NCC2CCCO2)c2c[nH]c3ccccc23)c1 (stereo not given),-1.8% (inactive)
4,O=C(CN1CCN(C(=O)c2ccco2)CC1)Nc1ccc(Cl)c(C(F)(F)F)c1,-0.1% (inactive)
5,COc1ccc(OC)c(C(=O)NC2CCCc3c2cnn3-c2cc(C)cc(C)c2)c1 (stereo not given),1.5% (inactive)
6,O=C(CNC1CCCCC1)NCC1(c2ccccc2)CCCC1,-0.9% (inactive)
7,N#Cc1ccc(C(=O)Nc2nc(-c3cccs3)c(C(=O)C(F)(F)F)s2)cc1,87.5% (active)
8,CCOC(=O)c1cc(NC(=O)c2cccnc2)ccn1,-0.2% (inactive)
9,COc1ccc(OC)c(C(O)c2ncc(-c3cccc(C(F)(F)F)c3)[nH]2)c1 (stereo not given),1% (inactive)
10,CCN(CC)C(=O)Oc1ccc(OC(=O)N(CC)CC)cc1,-0.8% (inactive)
11,Nc1nc(CSc2nnnn2-c2ccccc2)nc(Nc2ccccc2)n1,0% (inactive)
12,COc1ccc(CNC(=O)C(=O)N2CCC3(CC2)OCCN3S(=O)(=O)c2ccc(C)cc2)cc1,0.1% (inactive)
13,N#C/C(=C\c1cccnc1)C(=O)Nc1ccc(SC(F)F)cc1,7.2% (inactive)
14,O=C(NNC1=C(C(=O)C(F)(F)F)CCC1)c1ccncc1,0.3% (inactive)
15,CSc1nsc(NC(=O)Nc2ccccc2)n1,85.4% (active)
16,NC(N)=N/N=C/c1ccc(Cl)c([N+](=O)[O-])c1,90.5% (active)
17,CCCc1cc(=S)n2c([nH]c3ccccc32)c1C#N,94.4% (active)
18,CCCOCC(O)CC(CC)C(=O)NNC(=S)Nc1ccccc1 (stereo not given),1.7% (inactive)
19,Cc1ccc(Sc2ccc(NC(=O)c3ccc(F)cc3)cc2C#N)cc1,72.3% (active)
20,CCOC(=O)c1ccc(NC(=O)Cn2cnc3cc(C)c(C)cc32)cc1,96.9% (active)
21,O=C1CC(c2ccccc2)=NN1c1ccc([N+](=O)[O-])cc1,91.3% (active)
22,C=C(C)c1cccc(C(C)(C)NC(=O)NCCN(CC)CC)c1,1.1% (inactive)
23,Cc1ccc(S(=O)(=O)N(C)C)cc1NC(=O)COC(=O)/C=C/c1cccs1,-1.3% (inactive)
24,O=C(COC(=O)c1ccccc1NC(=O)c1ccco1)Nc1ccc2c(c1)OC(F)(F)O2,60.9% (active)

row,SMILES,inhibition
1,FC(F)(F)Oc1ccc(NC(=S)NCc2ccccc2)cc1,77.1% (active)
2,COCCNc1nc(Nc2ccccc2Cl)c2sc(-c3ccccc3)cc2n1,2.1% (inactive)
3,CCCc1cc(=O)[nH]c(SCC(=O)Nc2sc3c(c2C#N)CCCC3)n1,4% (inactive)
4,C=C(C)Cn1c(N2CCN(CC)CC2)nc2c1c(=O)[nH]c(=O)n2C,-0.4% (inactive)
5,Cc1nc2c(OCC(=O)C(C)(C)C)cccn2c1N(C)Cc1cccs1,2.6% (inactive)
6,O=[N+]([O-])c1cc(Br)c(O)c(/C=N/Nc2nc3ccccc3s2)c1,82.3% (active)
7,Cn1c(-c2sccc2OCc2cccc(C(F)(F)F)c2)n[nH]c1=S,0.2% (inactive)
8,CC(=O)c1cccc(OCc2cc(C(=O)NC(C)Cc3cccnc3)no2)c1 (stereo not given),0% (inactive)
9,Cc1cc(C)cc(OCC(=O)NCc2cc(C)nc3ccccc23)c1,4.6% (inactive)
10,Fc1ccccc1CNC(=S)Nc1ccc(Cl)cc1,102% (active)
11,Cc1ccc2c(c1)C1CN(C)CCC1N2C(=O)c1ccccc1NS(=O)(=O)c1ccc(F)cc1C (stereo not given),-0.2% (inactive)
12,Cc1ccc(NC(=O)NNC(=O)c2sccc2-n2cccc2)cc1,1.7% (inactive)
13,COc1ccc(C(=O)NC2CC(C)(C)Cc3c2cnn3-c2ccccc2C)o1 (stereo not given),-1.2% (inactive)
14,COc1cccc(NC(=O)CN(C)C(=O)CSC(=S)N2CCCC2)c1,-0.1% (inactive)
15,CN(c1ccccc1)S(=O)(=O)c1ccc(Cl)c(C(=O)OCC(N)=O)c1,1.9% (inactive)
16,COCCNC(=S)N1CCC(NC(=O)C23CC4CC(CC(C4)C2)C3)CC1,-2.3% (inactive)
17,Cc1nnc(SCC(=O)N(C(C)C)C(C)C)nc1C,-1.3% (inactive)
18,CC(C)c1nc2oc3c(N4CCN(C)CC4)ncnc3c2c2c1CCC2,-0.5% (inactive)
19,Cc1cc(C)cc(OCC(=O)Nc2nc3ccc([N+](=O)[O-])cc3s2)c1,50.4% (active)
20,CN(C)C(CNC(=O)CCCOc1ccccc1)c1ccco1 (stereo not given),1% (inactive)
21,Cc1oc2cc([N+](=O)[O-])c(O)c([N+](=O)[O-])c2c1C(=O)c1ccc(Br)cc1,74.4% (active)
22,COc1ccc(NS(=O)(=O)c2cc(NC(=O)COc3ccccc3F)ccc2OC)cc1,0.8% (inactive)
23,COC(=O)c1ccc2c(c1)S(=O)(=O)NC(=NCCCN1CCOCC1)S2,0.8% (inactive)
24,COCCOCCn1cnc2ccccc21,-0.6% (inactive)

row,SMILES,inhibition
1,Cc1ccc(OCc2nnc(NC(=O)OCC(C)C)s2)cc1,0% (inactive)
2,CCCCN(C(=O)/C=C/c1ccco1)c1c(N)n(CC(C)C)c(=O)[nH]c1=O,0% (inactive)
3,O=C(Cn1cnc2ccccc2c1=O)NCC1COc2ccccc2O1 (stereo not given),-0.6% (inactive)
4,CCOc1ncccc1C(=O)N(CC)CC(=O)Nc1ccc(NC(C)=O)cc1,-0.1% (inactive)
5,CC(C)=C1SC(N2CCN(c3ccc(C)c(Cl)c3)CC2)=NC1=O,2.6% (inactive)
6,CC(=O)OC1CCC2C3CCC4=C(CC(F)C(=O)C4)C3CCC12C (stereo not given),1.6% (inactive)
7,O=C(Nc1ccccc1Cc1ccccc1)c1ccc2c(c1)SC1=NS(=O)(=O)CCN12,1.9% (inactive)
8,COc1ccccc1NC(=O)CCSc1nnc(-c2ccc(O)cc2)o1,-1.6% (inactive)
9,CS(=O)(=O)N(Cc1ccccc1)c1ccc(C(=O)NN=C2CCCCCC2)cc1,0.9% (inactive)
10,COc1ccc(NS(=O)(=O)c2ccc(N3CCN(CCO)CC3)c([N+](=O)[O-])c2)cc1,2.1% (inactive)
11,COc1cc(OC)cc(C(=O)NC(=S)N2CCN(c3ccc(C(F)(F)F)cc3[N+](=O)[O-])CC2)c1,0.6% (inactive)
12,Cc1ccc(S(=O)(=O)NC2CCCCCC2)cc1C(N)=O,1% (inactive)
13,COc1ccc(C(=O)NC2CCCc3c2cnn3-c2cccc(C)c2C)c(OC)n1 (stereo not given),71% (active)
14,COc1ccccc1Nc1ncc(C(C)=O)c(C)n1,-2.1% (inactive)
15,COCCCn1c(=O)/c(=C/c2ccccc2OC(C)C)s/c1=C(\C#N)C(=O)Nc1ccc(C(=O)O)cc1,0.6% (inactive)
16,Cc1ccc(C(=O)Nc2ccn(C)n2)cc1,1.3% (inactive)
17,CCOC(=O)Cc1csc(SCC(=O)NC(C)C23CC4CC(CC(C4)C2)C3)n1 (stereo not given),-0.5% (inactive)
18,CC(=O)N1CCC(C(=O)Nc2nc(-c3ccccc3)ns2)CC1,-2% (inactive)
19,COc1ccc(N(Cc2ccc(N(C)C)cc2)C(=O)c2ccc(S(C)(=O)=O)cc2)cc1,0.5% (inactive)
20,O=c1c2cc(Br)ccc2nc(-c2cccc(Cl)c2)n1O,0.6% (inactive)
21,COc1cc(NC(=O)c2[nH]cnc2C(N)=O)cc(C(=O)Nc2cccc(C(F)(F)F)c2)c1,0% (inactive)
22,CCCCc1nc(NCCN)c(C#N)c2c1CSC(C)(C)C2,108% (active)
23,Cc1ccc(C(CNC(=O)Nc2ccccc2)N2CCN(C)CC2)cc1 (stereo not given),2% (inactive)
